# Results filed as inconclusive are left out. Active and inactive are the calls of the source. Calls come from the whole dose curve; as a rule, active = well fitted cell-killing curve with a large enough effect in the repeat runs; inconclusive = weak or mixed curves, or effect the other way; inactive = flat fitted curve, though single readings scatter.
# Experiment: cAMP Responsive Elements (CRE) small molecule antagonists, cell-based qHTS assay: qHTS cell viability counter screen (AID 2060913); note: nearly all actives have a fitted effect of over 40% in size
# Settings: CRE-bla HEK293T viability, CellTiter-Glo luminescence, 5 h; series mostly up to 92.4 µM; viability change, negative = cytotoxic: at the top concentration
# Summary of the method: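 Cytotoxicity read in the same wells as the CRE-bla HEK293T antagonist assay: after 3 h compound with 0.25 uM NKH477 final and 2 h beta-lactamase substrate, CellTiter-Glo luminescence measured.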
# % is set by controls: 0 for no effect and ±100 for the full control effect; potency is the fitted concentration of half-maximal effect.
Compound,"viability change, negative = cytotoxic",Potency
CO/N=C(/C(=O)N[C@@H]1C(=O)N2C(C(=O)OCOC(=O)C(C)(C)C)=C(C)CS[C@H]12)c1csc(N)n1,-0.287% [at 42.5 µM] (inactive),
Nc1ccn(C2CO[C@H](CO)O2)c(=O)n1 (stereo partly drawn),-2.87% [at 42.5 µM] (inactive),
[O]=[Bi],-2.63% [at 8.39 µM] (inactive),
COc1cc(-c2ccc(=O)[nH]n2)ccc1OC(F)F,-5.74% [at 42.5 µM] (inactive),
Cc1ccc(S(N)(=O)=O)cc1,,inactive
O=C(c1ccc(F)cc1)C1CCN(CCn2c(=O)[nH]c3ccccc3c2=O)CC1,0.452% [at 42.5 µM] (inactive),
O=[N+]([O-])c1cc(Cl)c(Cl)c(Cl)c1Cl,6.26% (inactive),
Cc1ccc(C)c(C)c1,,inactive
C/C=C/C(=O)C1=C(C)CCCC1(C)C,-11.8% (inactive),
COCCOCCOCCO,,inactive
COc1cccc(N(C)C(=S)Oc2ccc3c(c2)CCCC3)n1,-4.21% [at 42.5 µM] (inactive),
CCNc1nc(N)nc(Cl)n1,2.21% (inactive),
C[N+](C)(C)CCO,,inactive
Nc1ccnc(=O)[nH]1,-6.76% (inactive),
O=c1[nH]cnc2c1ncn2[C@@H]1O[C@H](CO)[C@@H](O)[C@H]1O,8.88% [at 42.5 µM] (inactive),
CNCc1cc(F)ccc1Oc1ccc(Cl)c(Cl)c1,-16.3% (inactive),
CCCOCCOCCO,-0.436% (inactive),
COc1ccc(OC)cc1,,inactive
CC(O)COc1ccccc1 (stereo not drawn),,inactive
Cc1ccccc1,-0.148% (inactive),

Compound,"viability change, negative = cytotoxic",Potency
COc1ccc(C(=O)Nc2nc3ccccc3c(NCc3ccccc3)c2C#N)cc1,6.53% (inactive),
N#Cc1c(F)cccc1F,-3.11% (inactive),
Cc1cc(CCN2CCN(c3nsc4ccccc34)CC2)cc2c1NC(=O)CC2(C)C,,68.6 µM (active)
O=C=Nc1ccc(Cc2ccc(N=C=O)cc2)cc1,,inactive
Cc1cccc([N+](=O)[O-])c1C(=O)O,-0.349% (inactive),
CO[Si](OC)(OC)c1ccccc1,-1.51% (inactive),
CCOC(=O)[C@H](CCc1ccccc1)N[C@@H](C)C(=O)N1Cc2ccccc2C[C@H]1C(=O)O,,inactive
CC(=O)C(=O)CC(C)C,-8.58% (inactive),
CCCc1nc2c(C)cc(-c3nc4ccccc4n3C)cc2n1Cc1ccc(-c2ccccc2C(=O)O)cc1,-5.03% [at 42.5 µM] (inactive),
CCCCOC(=O)c1ccc(N)cc1,,inactive
COc1ccc2c(c1)c1c3n2CCN(C)C3=NCC1,-3.96% [at 42.5 µM] (inactive),
COC(=O)C1=C(C)NC(C)=C(C(=O)OCCN2CCN(C(c3ccccc3)c3ccccc3)CC2)C1c1cccc([N+](=O)[O-])c1 (stereo not drawn),-0.392% [at 42.5 µM] (inactive),
CC1=CCC(C(C)C)=CC1,-0.138% (inactive),
O=P(OC(CCl)CCl)(OC(CCl)CCl)OC(CCl)CCl,,inactive
Clc1ccc2cc3ccccc3cc2c1,18.2% (inactive),
c1ccc2n[nH]nc2c1,,inactive
NC(=O)/N=N/C(N)=O,,inactive
Cc1c(C(=O)NCCO)[n+](=O)c2ccccc2n1[O-],0.313% [at 42.5 µM] (inactive),
CCCSS/C(CCO)=C(\C)N(C=O)Cc1cnc(C)nc1N,14.7% [at 42.5 µM] (inactive),

# Experiment: cAMP Responsive Elements (CRE) small molecule agonists, cell-based qHTS assay: qHTS cell viability counter screen (AID 2060914);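 note: viability read after 3 h of compound exposure; nearly all actives have a fitted effect of over 50% in size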
# Settings: CRE-bla HEK293T viability, CellTiter-Glo luminescence, 5 h; series mostly up to 92.4 µM; activity change, negative = cytotoxicity: at the top concentration
# Summary of the method: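 HEK 293T CRE-bla; DMEM + 10% dialyzed FBS, 25 mM HEPES; 18 h pre-incubation; compound 3 h, 37 °C/5% CO2; CellTiter-Glo added after reporter read; luminescence after 30 min RT.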
Compound,"activity change, negative = cytotoxicity",Potency
CO/N=C(/C(=O)N[C@@H]1C(=O)N2C(C(=O)OCOC(=O)C(C)(C)C)=C(C)CS[C@H]12)c1csc(N)n1,-12.8% [at 42.5 µM] (inactive),
Nc1ccn(C2CO[C@H](CO)O2)c(=O)n1 (stereo partly drawn),19% [at 42.5 µM] (inactive),
[O]=[Bi],-8.94% [at 8.39 µM] (inactive),
COc1cc(-c2ccc(=O)[nH]n2)ccc1OC(F)F,-14.4% [at 42.5 µM] (inactive),
Cc1ccc(S(N)(=O)=O)cc1,,inactive
O=C(c1ccc(F)cc1)C1CCN(CCn2c(=O)[nH]c3ccccc3c2=O)CC1,1.21% [at 42.5 µM] (inactive),
O=[N+]([O-])c1cc(Cl)c(Cl)c(Cl)c1Cl,4.8% (inactive),
Cc1ccc(C)c(C)c1,,inactive
C/C=C/C(=O)C1=C(C)CCCC1(C)C,-2.56% (inactive),
COCCOCCOCCO,,inactive
COc1cccc(N(C)C(=S)Oc2ccc3c(c2)CCCC3)n1,-14.2% [at 42.5 µM] (inactive),
CCNc1nc(N)nc(Cl)n1,-0.405% (inactive),
C[N+](C)(C)CCO,,inactive
Nc1ccnc(=O)[nH]1,-0.562% (inactive),
O=c1[nH]cnc2c1ncn2[C@@H]1O[C@H](CO)[C@@H](O)[C@H]1O,-3.52% [at 42.5 µM] (inactive),
CNCc1cc(F)ccc1Oc1ccc(Cl)c(Cl)c1,0% (inactive),
CCCOCCOCCO,5.24% (inactive),
COc1ccc(OC)cc1,,inactive
CC(O)COc1ccccc1 (stereo not drawn),,inactive
Cc1ccccc1,-11.3% (inactive),

Compound,"activity change, negative = cytotoxicity",Potency
COc1ccc(C(=O)Nc2nc3ccccc3c(NCc3ccccc3)c2C#N)cc1,-16.6% (inactive),
N#Cc1c(F)cccc1F,-1.12% (inactive),
Cc1cc(CCN2CCN(c3nsc4ccccc34)CC2)cc2c1NC(=O)CC2(C)C,,68.6 µM (active)
O=C=Nc1ccc(Cc2ccc(N=C=O)cc2)cc1,,inactive
Cc1cccc([N+](=O)[O-])c1C(=O)O,6.99% (inactive),
CO[Si](OC)(OC)c1ccccc1,3.55% (inactive),
CCOC(=O)[C@H](CCc1ccccc1)N[C@@H](C)C(=O)N1Cc2ccccc2C[C@H]1C(=O)O,,inactive
CC(=O)C(=O)CC(C)C,22.1% (inactive),
CCCc1nc2c(C)cc(-c3nc4ccccc4n3C)cc2n1Cc1ccc(-c2ccccc2C(=O)O)cc1,18.4% [at 42.5 µM] (inactive),
CCCCOC(=O)c1ccc(N)cc1,,inactive
COc1ccc2c(c1)c1c3n2CCN(C)C3=NCC1,-10.4% [at 42.5 µM] (inactive),
COC(=O)C1=C(C)NC(C)=C(C(=O)OCCN2CCN(C(c3ccccc3)c3ccccc3)CC2)C1c1cccc([N+](=O)[O-])c1 (stereo not drawn),-9.93% [at 42.5 µM] (inactive),
CC1=CCC(C(C)C)=CC1,1.65% (inactive),
O=P(OC(CCl)CCl)(OC(CCl)CCl)OC(CCl)CCl,,inactive
Clc1ccc2cc3ccccc3cc2c1,0.489% (inactive),
c1ccc2n[nH]nc2c1,,inactive
NC(=O)/N=N/C(N)=O,,inactive
Cc1c(C(=O)NCCO)[n+](=O)c2ccccc2n1[O-],5.47% [at 42.5 µM] (inactive),
CCCSS/C(CCO)=C(\C)N(C=O)Cc1cnc(C)nc1N,12.5% [at 42.5 µM] (inactive),

# From PubChem BioAssay (Tox21)
